# Experimental data taken from the supplement of paper PMC4466140.
# B1: unnamed (peptide)
# chain: DFTLPPPPPPPGLDE
# B2: unnamed (peptide)
# chain: ITHRLRISIPGITGR
# B3: unnamed (peptide)
# chain: ANNQGPPNLPARDKS
# B4: unnamed (peptide)
# chain: NLDRSKISLPDFDDE
# Target: SpBzz1-D2
# Experiment: SPOT peptide array binding signal intensity (averaged, normalized) (arbitrary units (background-subtracted, floor 0; scale differs between SH3 domains)); higher = stronger binding of the SH3 domain to the peptide
# Outline: (§1)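 The binding signal is the normalized, background-subtracted spot intensity averaged over replicates; its arbitrary units differ between domains. It was obtained by incubating 10 μg/ml GST-fused SH3 domains from four yeast species overnight at 4°C in TBS-based blocking buffer on cellulose membranes with synthetic 15-mer peptides, cysteines replaced by serines, then detecting with anti-GST antibody, HRP anti-mouse secondary and luminol.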
row,Binder,SPOT peptide array binding signal intensity
1,B1,2.5
2,B2,1
3,B3,≤ 0

# Target: SpCyk3
# Experiment: as above
# Outline: as §1
row,Binder,SPOT peptide array binding signal intensity
1,B1,≤ 0
2,B2,30
3,B3,≤ 0

# Target: SpHof1
# Experiment: as above
# Outline: as §1
row,Binder,SPOT peptide array binding signal intensity
1,B1,2
2,B2,272
3,B3,0.5

# Target: SpHof1-2
# Experiment: as above
# Outline: as §1
row,Binder,SPOT peptide array binding signal intensity
1,B1,2.5
2,B2,31
3,B3,5.5

# Target: SpHof1-3
# Experiment: as above
# Outline: as §1
row,Binder,SPOT peptide array binding signal intensity
1,B1,1.5
2,B2,461
3,B3,6.75

# Target: SpHse1
# Experiment: as above
# Outline: as §1
row,Binder,SPOT peptide array binding signal intensity
1,B1,≤ 0
2,B2,625
3,B3,≤ 0

# Target: SpLsb1
# Experiment: as above
# Outline: as §1
row,Binder,SPOT peptide array binding signal intensity
1,B1,≤ 0
2,B2,10.8
3,B3,91

# Target: SpLsb4
# Experiment: as above
# Outline: as §1
row,Binder,SPOT peptide array binding signal intensity
1,B1,≤ 0
2,B2,108
3,B3,6520

# Target: SpMyo1
# Experiment: as above
# Outline: as §1
row,Binder,SPOT peptide array binding signal intensity
1,B1,1210
2,B2,3
3,B3,≤ 0

# Target: SpNbp2
# Experiment: as above
# Outline: as §1
row,Binder,SPOT peptide array binding signal intensity
1,B1,9
2,B2,802
3,B3,≤ 0

# Target: SpPex13
# Experiment: as above
# Outline: as §1
row,Binder,SPOT peptide array binding signal intensity
1,B1,≤ 0
2,B2,124
3,B3,≤ 0

# Target: SpRvs167
# Experiment: as above
# Outline: as §1
row,Binder,SPOT peptide array binding signal intensity
1,B1,≤ 0
2,B2,115
3,B3,3210

# Target: SpSla1-D1-D2
# Experiment: as above
# Outline: as §1
row,Binder,SPOT peptide array binding signal intensity
1,B1,≤ 0
2,B2,1
3,B3,≤ 0

# Target: SpSla1-D3
# Experiment: as above
# Outline: as §1
row,Binder,SPOT peptide array binding signal intensity
1,B1,≤ 0
2,B2,6.5
3,B3,≤ 0

# Target: AgAbp1
# Experiment: as above
# Outline: as §1
row,Binder,SPOT peptide array binding signal intensity
1,B2,4.5
2,B3,4.5
3,B4,4.5

# Target: AgBbc1
# Experiment: as above
# Outline: as §1
row,Binder,SPOT peptide array binding signal intensity
1,B2,199
2,B3,0.25
3,B4,0.75

# Target: AgBem1-D1
# Experiment: as above
# Outline: as §1
row,Binder,SPOT peptide array binding signal intensity
1,B2,314
2,B3,3.5
3,B4,5.5

# Target: AgBzz1-D1
# Experiment: as above
# Outline: as §1
row,Binder,SPOT peptide array binding signal intensity
1,B2,121
2,B3,9.5
3,B4,26

# Target: AgBzz1-D2
# Experiment: as above
# Outline: as §1
row,Binder,SPOT peptide array binding signal intensity
1,B2,236
2,B3,4
3,B4,14

# Target: AgCyk3
# Experiment: as above
# Outline: as §1
row,Binder,SPOT peptide array binding signal intensity
1,B2,10
2,B3,≤ 0
3,B4,≤ 0

# Target: AgFus1
# Experiment: as above
# Outline: as §1
row,Binder,SPOT peptide array binding signal intensity
1,B2,1770
2,B3,≤ 0
3,B4,42

# Target: AgHof1
# Experiment: as above
# Outline: as §1
row,Binder,SPOT peptide array binding signal intensity
1,B2,112
2,B3,1
3,B4,11.5

# Target: AgHse1
# Experiment: as above
# Outline: as §1
row,Binder,SPOT peptide array binding signal intensity
1,B2,580
2,B3,≤ 0
3,B4,716

# Target: AgLsb1
# Experiment: as above
# Outline: as §1
row,Binder,SPOT peptide array binding signal intensity
1,B2,54.5
2,B3,144
3,B4,≤ 0

# Target: AgLsb4
# Experiment: as above
# Outline: as §1
row,Binder,SPOT peptide array binding signal intensity
1,B2,687
2,B3,4990
3,B4,18

# Target: AgMyo5
# Experiment: as above
# Outline: as §1
row,Binder,SPOT peptide array binding signal intensity
1,B2,≤ 0
2,B3,≤ 0
3,B4,≤ 0

# Target: AgNbp2
# Experiment: as above
# Outline: as §1
row,Binder,SPOT peptide array binding signal intensity
1,B2,101
2,B3,≤ 0
3,B4,4

# Target: AgRvs167
# Experiment: as above
# Outline: as §1
row,Binder,SPOT peptide array binding signal intensity
1,B2,16.7
2,B3,274
3,B4,7

# Target: AgSho1
# Experiment: as above
# Outline: as §1
row,Binder,SPOT peptide array binding signal intensity
1,B2,329
2,B3,≤ 0
3,B4,11.5

# Target: AgSla1-D1-D2
# Experiment: as above
# Outline: as §1
row,Binder,SPOT peptide array binding signal intensity
1,B2,116
2,B3,≤ 0
3,B4,≤ 0

# Target: AgSla1-D3
# Experiment: as above
# Outline: as §1
row,Binder,SPOT peptide array binding signal intensity
1,B2,6
2,B3,0.75
3,B4,≤ 0

# Target: CaAbp1-D1
# Experiment: as above
# Outline: as §1
row,Binder,SPOT peptide array binding signal intensity
1,B2,111
2,B3,8
3,B4,33.5

# Target: CaAbp1-D2
# Experiment: as above
# Outline: as §1
row,Binder,SPOT peptide array binding signal intensity
1,B2,39
2,B3,18.5
3,B4,26

# Target: CaBbc1
# Experiment: as above
# Outline: as §1
row,Binder,SPOT peptide array binding signal intensity
1,B2,306
2,B3,20.5
3,B4,8

# Target: CaBem1-D1
# Experiment: as above
# Outline: as §1
row,Binder,SPOT peptide array binding signal intensity
1,B2,84
2,B3,≤ 0
3,B4,4

# Target: CaBzz1-D1
# Experiment: as above
# Outline: as §1
row,Binder,SPOT peptide array binding signal intensity
1,B2,362
2,B3,6.5
3,B4,31

# Target: CaBzz1-D2
# Experiment: as above
# Outline: as §1
row,Binder,SPOT peptide array binding signal intensity
1,B2,226
2,B3,4.5
3,B4,2.5

# Target: CaCyk3
# Experiment: as above
# Outline: as §1
row,Binder,SPOT peptide array binding signal intensity
1,B2,37.5
2,B3,≤ 0
3,B4,≤ 0

# Target: CaFus1
# Experiment: as above
# Outline: as §1
row,Binder,SPOT peptide array binding signal intensity
1,B2,2510
2,B3,≤ 0
3,B4,283

# Target: CaHof1
# Experiment: as above
# Outline: as §1
row,Binder,SPOT peptide array binding signal intensity
1,B2,1.75
2,B3,≤ 0
3,B4,1.5

# Target: CaHse1
# Experiment: as above
# Outline: as §1
row,Binder,SPOT peptide array binding signal intensity
1,B2,62.5
2,B3,38.8
3,B4,21

# Target: CaLsb1
# Experiment: as above
# Outline: as §1
row,Binder,SPOT peptide array binding signal intensity
1,B2,5
2,B3,≤ 0
3,B4,≤ 0

# Target: CaLsb4
# Experiment: as above
# Outline: as §1
row,Binder,SPOT peptide array binding signal intensity
1,B2,141
2,B3,5930
3,B4,≤ 0

# Target: CaMyo5
# Experiment: as above
# Outline: as §1
row,Binder,SPOT peptide array binding signal intensity
1,B2,20.8
2,B3,0.5
3,B4,6.25

# Target: CaNbp2
# Experiment: as above
# Outline: as §1
row,Binder,SPOT peptide array binding signal intensity
1,B2,454
2,B3,≤ 0

# Target: CaRvs167
# Experiment: as above
# Outline: as §1
row,Binder,SPOT peptide array binding signal intensity
1,B2,636
2,B3,2230

# Target: CaRvs167-3
# Experiment: as above
# Outline: as §1
row,Binder,SPOT peptide array binding signal intensity
1,B2,2400
2,B3,3

# Target: CaSho1
# Experiment: as above
# Outline: as §1
row,Binder,SPOT peptide array binding signal intensity
1,B2,855
2,B3,≤ 0

# Target: CaSla1-D1-D2
# Experiment: as above
# Outline: as §1
row,Binder,SPOT peptide array binding signal intensity
1,B2,28
2,B3,≤ 0

# Target: CaSla1-D3
# Experiment: as above
# Outline: as §1
row,Binder,SPOT peptide array binding signal intensity
1,B2,454
2,B3,≤ 0

# Target: ScAbp1
# Experiment: as above
# Outline: as §1
row,Binder,SPOT peptide array binding signal intensity
1,B2,23
2,B3,7

# Target: ScBbc1
# Experiment: as above
# Outline: as §1
row,Binder,SPOT peptide array binding signal intensity
1,B2,16.8
2,B3,2

# Target: ScBem1-D1
# Experiment: as above
# Outline: as §1
row,Binder,SPOT peptide array binding signal intensity
1,B2,44.5
2,B3,≤ 0

# Target: ScBzz1-D1
# Experiment: as above
# Outline: as §1
row,Binder,SPOT peptide array binding signal intensity
1,B2,100
2,B3,5

# Target: ScBzz1-D2
# Experiment: as above
# Outline: as §1
row,Binder,SPOT peptide array binding signal intensity
1,B2,442
2,B3,1

# Target: ScCyk3
# Experiment: as above
# Outline: as §1
row,Binder,SPOT peptide array binding signal intensity
1,B2,72
2,B3,≤ 0

# Target: ScFus1
# Experiment: as above
# Outline: as §1
row,Binder,SPOT peptide array binding signal intensity
1,B2,2080
2,B3,2

# Target: ScHof1
# Experiment: as above
# Outline: as §1
row,Binder,SPOT peptide array binding signal intensity
1,B2,2
2,B3,2

# Target: ScHse1
# Experiment: as above
# Outline: as §1
row,Binder,SPOT peptide array binding signal intensity
1,B2,2140
2,B3,42.5

# Target: ScLsb1
# Experiment: as above
# Outline: as §1
row,Binder,SPOT peptide array binding signal intensity
1,B2,33.5
2,B3,645

# Target: ScLsb2
# Experiment: as above
# Outline: as §1
row,Binder,SPOT peptide array binding signal intensity
1,B2,22
2,B3,5

# Target: ScLsb3
# Experiment: as above
# Outline: as §1
row,Binder,SPOT peptide array binding signal intensity
1,B2,282
2,B3,7290

# Target: ScLsb4
# Experiment: as above
# Outline: as §1
row,Binder,SPOT peptide array binding signal intensity
1,B2,20
2,B3,4380

# Target: ScMyo3
# Experiment: as above
# Outline: as §1
row,Binder,SPOT peptide array binding signal intensity
1,B2,≤ 0
2,B3,≤ 0

# Target: ScMyo5
# Experiment: as above
# Outline: as §1
row,Binder,SPOT peptide array binding signal intensity
1,B2,1.5
2,B3,≤ 0

# Target: ScNbp2
# Experiment: as above
# Outline: as §1
row,Binder,SPOT peptide array binding signal intensity
1,B2,397
2,B3,≤ 0

# Target: ScPex13
# Experiment: as above
# Outline: as §1
row,Binder,SPOT peptide array binding signal intensity
1,B2,50.2
2,B3,472

# Target: ScRvs167
# Experiment: as above
# Outline: as §1
row,Binder,SPOT peptide array binding signal intensity
1,B2,163
2,B3,2820

# Target: ScSho1
# Experiment: as above
# Outline: as §1
row,Binder,SPOT peptide array binding signal intensity
1,B2,2380
2,B3,≤ 0

# Target: ScSla1-D1-D2
# Experiment: as above
# Outline: as §1
row,Binder,SPOT peptide array binding signal intensity
1,B2,267
2,B3,≤ 0

# Target: ScSla1-D3
# Experiment: as above
# Outline: as §1
row,Binder,SPOT peptide array binding signal intensity
1,B2,69
2,B3,0.75

# Target: SpAbp1-D1
# Experiment: as above
# Outline: as §1
row,Binder,SPOT peptide array binding signal intensity
1,B2,91.5
2,B3,≤ 0

# Target: SpBbc1
# Experiment: as above
# Outline: as §1
row,Binder,SPOT peptide array binding signal intensity
1,B2,57.2
2,B3,≤ 0

# Target: SpBzz1-D1
# Experiment: as above
# Outline: as §1
row,Binder,SPOT peptide array binding signal intensity
1,B2,486
2,B3,6
